HT1080 IDH1KD tx: toxicity to HT-1080 IDH1 knockdown cells (counter line); Potency, µM (titrated, usually from 46.1 µM), without a hit: top-dose activity, negative = toxicity, most hits filed as cytotoxic; actives 2% (n = 360,000); HT-1080 IDH1 knockdown viability, ATP luminescence, 48 h; AID 686971;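 further: potency means the concentration at half of the fitted maximal effect; 0% = DMSO wells and -100% = cell-free medium wells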
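HT-1080-IDH1KD cells (IDH1 knocked down), 750/well in RPMI with 5% FBS, treated with compound 48 h at 37 degrees C. Viability by CellTiter-Glo luminescence, normalised to DMSO and no-cell wells; concentration-response curves classed.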
TDP1 cell noCPT: qHTS for Inhibitors of human tyrosyl-DNA phosphodiesterase 1 (TDP1): qHTS in cells in absence of CPT | DT40 Tdp1-/- hTDP1 cells, no CPT, ATP luminescence, 48 h | Potency, µM (titrated, usually from 46.2 µM), without a hit: top-dose activity change, negative = growth inhibition, actives largely listed as inhibitors | actives 15% (n = 420,000) | AID 686978, 2013; further: potency means the concentration at half of the fitted maximal effect; nearly all actives have a fitted effect of over 55% in size
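DT40 Tdp1-/-;hTDP1 cells, no CPT (DMSO vehicle only), 400 cells/well; compounds pin-transferred; ≥48 hr, 37 °C; CellTiter-Glo 30 min RT dark, luminescence read.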
IL1B secr inh: blocks inflammasome-driven IL-1 beta release | activity change, % at 57.5 µM | THP-1 LPS/ATP IL-1B secretion, AlphaLISA, 16 h; hits give low values | AID 743279 | actives 4.7% (n = 360,000); in the data active means activity change below about -50%; inconclusive means mostly about -30% to -49%
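Secreted IL-1B measured by AlphaLISA bead assay after 16 h compound exposure of THP-1 cells; compounds (final up to 57.5 uM) added 1 h before LPS (250 ng/mL) and ATP (1.25 mM) stimulation; lower signal means less secretion.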
DT40 TDP1 CPT: growth inhibition of DT40 Tdp1-/-;hTDP1 cells with camptothecin (screen for TDP1 inhibitors); chicken DT40 Tdp1-/-;hTDP1 cells + 20 nM CPT, ATP luminescence, 48 h; actives 12% (n = 420,000); AID 686979; Potency, µM (series often up to 46.2 µM), without a hit: at the top dose activity change, negative = growth inhibition, usual class: inhibitors; further: potency means the concentration at half of the fitted maximal effect; nearly all actives have a fitted effect of over 55% in size
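Chicken DT40 Tdp1-/- cells stably complemented with human TDP1 were seeded at 400 cells/well in medium containing 20 nM camptothecin, exposed to pin-transferred compounds, and grown at 37 °C for at least 48 hr. Viability was read as ATP luminescence.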
HT1080-NT tox: kills 2HG-producing HT-1080-NT fibrosarcoma cells; Potency, µM (series often up to 46.1 µM), inactives show at the top dose activity, negative = less viability, most hits filed as cytotoxic; AID 686970; HT-1080-NT fibrosarcoma viability, CellTiter-Glo ATP luminescence, 48 h; actives 1.6% (n = 360,000);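 further: NT is the 2HG producing partner of a matched IDH1 knockdown line; potency means the concentration at half of the fitted maximal effect; 0% = DMSO-treated cells and -100% = media-only wells without cells; nearly all actives have a fitted effect of over 55% in size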
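Toxicity toward the 2HG-producing NT line was scored as %Activity, normalised to DMSO and no-cell wells, from CellTiter-Glo luminescence after 48 hours' treatment.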
Active calls of the source: *; ? = inconclusive; nt = no result shown; ! = not confirmed by another sample; [ ] = another dose, or the depositor's remark. Compounds with a hit are over-represented: about 19% of the library has one in this group of screens. Unless noted, the call rests on the fitted dose curve; in most records, active means well fitted curve in the direction sought with a large enough effect; inconclusive means small, poorly fitted or top-dose-only effect, or another doubt; inactive means no such curve, though single readings can be large; an effect the other way counts as inactive or inconclusive. Unless noted, on the % scale 0 is the no-effect control and ±100 the full control effect.

SMILES	HT1080 IDH1KD tx	TDP1 cell noCPT	IL1B secr inh	DT40 TDP1 CPT	HT1080-NT tox
COc1ccc(C(c2c(O)nc[nH]c2=O)c2c(O)nc[nH]c2=O)cc1	1%	-3%	26	40%	9%
CCC1CN(C(=O)N2CCC(C(=O)N3CCN(c4cc(C)ccc4C)CC3)CC2)c2ccccc2O1 (centres undefined)	nt	15µM*	nt	16µM*	nt
C/C(Cl)=C/CSc1nc2c(c(=O)[nH]c(=O)n2C)n1C(C)C	-2%	16µM*	29	?	-12%
Cc1cc(C)c(S(=O)(=O)NCCc2cc3c(C)ccc(C)c3[nH]c2=O)c(C)c1	nt	3.7µM*	nt	7.3µM*	nt
CCOc1cc(C(=S)N2CCCC2)ccc1OCC(=O)Nc1c(C)cc(C)cc1C	-6%	16µM*	-4	18µM*	-16%
O=C(CSc1ccc(S(=O)(=O)N2CCOCC2)cn1)Nc1ccc(F)c(F)c1	?	16µM*	-15	16µM*	-21%
CCN1CC(CN(C)Cc2nc(Cc3ccccc3)no2)CC1=O (centres undefined)	5%	0%	23	-5%	-1%
COc1ccc(S(=O)(=O)N2CCOCC2)cc1NC(=O)CN1CCN(C)CC1	2%	-2%	-13	-1%	14%
CCn1c(=O)n(CC(=O)Nc2cc(OC)c(OC)c(OC)c2)c(=O)c2ccccc21	-14%	-4%	28	-10%	4%
O=C(Nc1ccccc1N1CCOCC1)c1cc2ccccc2o1	12%	-26%	3	16µM*	0%
COc1cc2c3c(c1)C1(C(=O)N3C(C)(C)C=C2C)C(C#N)=C(N)Oc2cc(O)ccc21 (centres undefined)	-5%	-6%	-10	5%	-3%
Cc1cc(C)c(S(=O)(=O)Nc2ccc3c4c(cccc24)CC3)c(C)c1	1µM*	3.7µM*	10	-101%	?
Cc1cc(C)c(Cn2c3ccccc3c3cnn(CC(=O)N4CCCCCC4)c(=O)c32)c(C)c1	nt	23µM*	nt	23µM*	nt
O=C(NCCC1=CCCCC1)c1coc(=O)c(Br)c1	18µM*	0.37µM*	0	0.12µM*	7.3µM*
S=c1[nH]nc(-c2ccco2)n1/N=C/C(Cl)=C/c1ccccc1	?	15µM*	?	?	?
Cc1ccsc1/C=N/Nc1ncnc2nc[nH]c12	-7%	?	81	-11%	-20%
CC(C(=O)NCCS(=O)(=O)c1ccc(Cl)cc1)S(=O)(=O)c1ccc(Cl)cc1 (centres undefined)	-2%	-29%	-20	-12%	3%
Cc1cccc(CNC(=O)Cc2ccc(NC(=O)N3CCCCc4ccccc43)cc2)c1	nt	16µM*	nt	?	nt
COc1ccc(Nc2nc(N3CCCCC3)nc(N3CCCCC3)n2)c(OC)c1	-20%	-25%	39	-12%	6%[9.24 µM]
Cc1ccc(-c2nnc(Nc3ccccc3)c3ccccc23)cc1S(=O)(=O)N1CCOCC1	nt	?	nt	-27%	nt
Cc1ccc(S(=O)(=O)N(CC(=O)NCC2CCCO2)c2cccc([N+](=O)[O-])c2)cc1 (centres undefined)	-3%	2%	-11	-12%	0%
c1ccc(C(c2nnnn2Cc2ccco2)N2CCN(c3nc4ccccc4s3)CC2)cc1 (centres undefined)	-15%	15µM*	-13	?	-9%
CCN(CC)c1ccc(SS(=O)(=O)O)cc1	14%	-28%	-71*!	-9%	1%
CC(C)(C)c1sc(N)nc1-c1ccccc1	-20%	-16%	-102*	0%	?
Cc1c(C(=O)N2CCN(S(=O)(=O)c3ccccc3)CC2)oc2ccc(Br)cc12	-4%	?	-27	-9%	7%
SMILES	HT1080 IDH1KD tx	TDP1 cell noCPT	IL1B secr inh	DT40 TDP1 CPT	HT1080-NT tox
COc1ccc(NC(=O)CSc2nc(-c3cccs3)cc(C(F)(F)F)n2)cc1OC	nt	2.3µM*	nt	4.6µM*	nt
O=C(Nc1cnn(C23CC4CC(CC(C4)C2)C3)c1)c1cnn2c(C(F)(F)F)cc(-c3ccco3)nc12	-2%	16µM*	-80*	18µM*	0%
CCCCCOC(=O)c1ccc(OC(=O)c2sc3ncn(Cc4cccc(F)c4)c(=O)c3c2C)cc1	nt	-22%	nt	-10%	nt
c1ccc(-c2nc(SCC3CCCCO3)n[nH]2)cc1 (centres undefined)	nt	?	nt	8%	nt
CCCN(CC(=O)Nc1ccc(F)c(F)c1F)C(=O)CN1C(=O)NC2(CCCCC2)C1=O	0%	-21%	0	-1%	-1%
CCOC(=O)[C@]12CCC=C1N(Cc1ccccc1)C(=O)[C@H](CC(=O)NCc1cccs1)C2	2%	23µM*	-14	?	9%
CCCCOc1ccc(C(=O)NCCc2csc3nc(-c4ccccc4F)nn23)cc1	nt	?	nt	26µM*	nt
COCCn1c(C)cc(C(=O)CSc2nc3ccccc3o2)c1C	-25%	?	19	26µM*	?
Cc1cc2c(cc1S(=O)(=O)Nc1cccc(Cl)c1C)OCCN2C	nt	18µM*	nt	?	nt
CCCN(C(=O)Cc1ccc(S(=O)(=O)N2CCOCC2)s1)c1c(N)n(Cc2ccccc2)c(=O)[nH]c1=O	2%	4%	7	9%	5%
O=C(OCC#Cc1c(COC(=O)c2ccccc2)nnn1Cc1ccccc1)c1ccccc1	2%	?	4	18µM*	-6%
O=S(=O)(c1ccccc1F)N1CCC(Oc2ccc(-n3cnnn3)cc2)CC1	?	23µM*	-1	?	?

Screening results: PubChem BioAssay, National Center for Advancing Translational Sciences (NCATS)
